Source: PubChem BioAssay
Hits are enriched below; roughly 22% of the tested compounds scored in any of these assays.
CYP2C19 act = activators of human cytochrome P450 2C19; activation factor at 5 µM; P33261; AID 1025; 96,000 tested, under 10 active; recombinant CYP2C19, luciferin-H EGE luminescence; stronger effect = higher value; 0 = fully inhibited enzyme, 1 = untreated enzyme;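 active = activation factor of at least 2 at 5 µM in the primary screen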;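 note: 0 = wells with 2.5 mM tranylcypromine and 1 = vehicle-only wells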
Target sequence (P33261 whole entry, looked up): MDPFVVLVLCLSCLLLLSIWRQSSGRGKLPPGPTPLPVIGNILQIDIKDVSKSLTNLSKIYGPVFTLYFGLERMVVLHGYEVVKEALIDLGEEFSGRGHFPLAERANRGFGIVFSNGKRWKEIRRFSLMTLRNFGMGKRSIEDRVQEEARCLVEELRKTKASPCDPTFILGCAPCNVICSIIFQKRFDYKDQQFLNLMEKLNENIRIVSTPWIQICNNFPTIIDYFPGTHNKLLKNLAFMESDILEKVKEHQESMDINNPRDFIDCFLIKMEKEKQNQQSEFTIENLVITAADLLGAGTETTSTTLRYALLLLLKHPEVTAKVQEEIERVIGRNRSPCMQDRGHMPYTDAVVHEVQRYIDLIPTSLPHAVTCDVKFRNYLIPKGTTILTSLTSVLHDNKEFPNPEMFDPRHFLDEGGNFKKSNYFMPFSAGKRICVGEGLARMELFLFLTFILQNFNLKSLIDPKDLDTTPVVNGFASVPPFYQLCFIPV
CYP2C9 inh = inhibitors of human CYP2C9; 20% of 96,000 active; inhibition, % at 5 µM; P11712; CYP2C9 Supersomes, luciferin-H conversion, luminescence;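 active = blocking of liver enzyme CYP2C9 beyond about 50% at 5 µM, limit read from the data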
CYP2C19 inhib = inhibitors of human CYP2C19. P33261. CYP2C19 Supersomes, luciferin-H EGE luminescence, 30 min. inhibition, % at 5 µM. 21% of 96,000 active;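 active = CYP2C19 inhibition above a set limit at 5 µM in the primary screen, cut at about 50% in these data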;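 note: plate controls were negative control wells for no effect and 2.5 mM tranylcypromine positive control for full effect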
CYP2C9 activ = CYP2C9 (human) activation | P11712 | recombinant CYP2C9, luciferin-H conversion, luminescence; stronger effect = higher value; factor 1 = untreated enzyme, 0 = blocked | activation factor at 5 µM | 1.4% of 96,000 active;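 active = activation factor of 2 or more for CYP2C9 at a 5 µM dose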;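 note: 0 = sulfaphenazole-blocked wells and 1 = vehicle-only wells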
Measles CPE = protection of cells from measles virus. protection (pct of control), % at 4 µM. 1.5% of 140,000 active. Measles virus-infected cells, CPE protection, absorbance; in the data active = protection mostly above about 24%, no sharp cut-off; inactive = mostly below about 26%
* = called active by the depositor; nt = no result given.

SMILES	CYP2C19 act	CYP2C9 inh	CYP2C19 inhib	CYP2C9 activ	Measles CPE
COc1cc(OC)cc(-c2nnc(SCC(=O)N3CCCC3)o2)c1	1	-21.9	3.2	1.2	2.9
Cc1ccc(CS(=O)(=O)c2ccccc2-c2nnc(-c3ccc(Cl)cc3)o2)cc1	0.6	90.7*	43.6	0.1	4.2
Cc1cc(N2C(=O)C3CC=CCC3C2=O)cc(C)c1Br (centres undefined)	nt	nt	nt	nt	4.0
O=C(COc1ccccc1[N+](=O)[O-])NCc1cccnc1	nt	nt	nt	nt	11.7
COc1ccc(CCNC2CC(=O)N(CCc3ccccc3)C2=O)cc1 (centres undefined)	0.3	34.5	70.4*	0.7	6.3
C=CCn1c(NC(=O)c2ccc(Br)o2)c(C(=O)OCC)sc1=S	0.7	88.2*	25.3	0.1	8.0
Cc1noc(C)c1COC(=O)[C@H](C)NS(=O)(=O)c1ccc(Cl)c(Cl)c1	0	61.5*	97.9*	0.4	11.1
COc1cccc(C2=CC(c3cccc(OC)c3OC)n3nnnc3N2)c1 (centres undefined)	0	89.5*	97.5*	0.1	2.7
O=C(NCc1ccccc1Cl)c1cccc(C(F)(F)F)c1	nt	nt	nt	nt	9.3
COc1ccc(S(=O)(=O)Nc2ccc(S(=O)(=O)Nc3ccc(F)cc3)cc2)cc1C	nt	nt	nt	nt	3.0
O=C(Nc1ccc(F)cc1F)c1cc2ncc(CCCl)cn2n1	nt	nt	nt	nt	7.1
CN1CCN(C(=O)C23CCC(C)(c4nc5ccccc5nc42)C3(C)C)CC1 (centres undefined)	1.1	-4.7	-6.8	1	21.8
COc1ccc(NC(=O)CC2C(=O)N(C)C(=S)N2Cc2ccco2)cc1 (centres undefined)	nt	nt	nt	nt	8.8
O=C(Nc1ccc2oc(-c3ccc4ccccc4c3)nc2c1)c1ccc2c(c1)OCCO2	1	7.1	1.2	0.9	6.3
COc1cccc(C2=NOC(C(=O)Nc3ccccc3SC)C2)c1 (centres undefined)	0.4	-146.9	62.6*	2.5*	27.7
COc1cc(NC(=O)Cc2ccc([N+](=O)[O-])cc2)c(C(=O)O)cc1OC	nt	nt	nt	nt	22.1
COC(=O)c1ccccc1NC(=O)C1CC(c2ccc(F)cc2)=NO1 (centres undefined)	0.7	-49.7	34.4	1.5	18.1
CCOC(=O)c1nn(-c2ccccc2C)c2nc(-c3ccc(Cl)cc3)c(C#N)c(=O)n12	0.8	24.8	21.4	0.8	20.6
COc1ccccc1NCc1nnc(SCC(=O)N/N=C/c2ccco2)n1-c1ccc(Cl)cc1Cl	0.6	21.6	44.2	0.8	7.3
CCOC(=O)C1=C(C)NC(=O)NC1c1ccc(Cl)cc1Cl (centres undefined)	0.3	13.2	67.7*	0.9	3.9
COc1ccc(-c2nnc(SCC(=O)NC(C)c3ccccc3)o2)cc1 (centres undefined)	0.4	-31.8	59.2*	1.3	12.9
Nc1nc2n(n1)C(c1cccc(Br)c1)CC(c1ccccc1)N2 (centres undefined)	0.8	11.4	24.0	0.9	15.1
COc1cc(C2Nc3ccccc3C(=O)N2c2ccc(Cl)cc2)c(Cl)cc1OCC(=O)O (centres undefined)	nt	nt	nt	nt	4.6
COc1ccccc1OCC(=O)Nc1ccc(S(=O)(=O)NC(C)=O)cc1	1.1	21.7	-11.0	0.8	1.5
O=C(/C=C/c1cccc([N+](=O)[O-])c1)NCCSCc1cccc(Cl)c1	nt	nt	nt	nt	5.8
SMILES	CYP2C19 act	CYP2C9 inh	CYP2C19 inhib	CYP2C9 activ	Measles CPE
Cc1cc(Nc2ccccc2)n(-c2cccc(Cl)c2)n1	0.2	77.7*	79.6*	0.2	13.8
O=C1CN=CN=CN1c1ccc(Cl)cc1Cl	nt	nt	nt	nt	45.2*
Nn1c(SCC(=O)Nc2ccc3c(c2)OCO3)nnc1-c1cccc(Cl)c1	1.2	12.3	-16.1	0.9	2.8
O=C(Nc1ccc(C(O)(C(F)(F)F)C(F)(F)F)cc1)c1ccc(Cl)c([N+](=O)[O-])c1	nt	nt	nt	nt	1.2
CN(CC(=O)NCCN1CCCCCC1)S(=O)(=O)c1cccc2nsnc12	1	3.2	1.5	1	7.3
N#CC1=C(N)Oc2c(ccc3ccccc23)C1c1cccs1 (centres undefined)	0.5	54.1*	46.1	0.5	2.0
O=S(=O)(c1ccccc1F)N1CCN(Cc2nc3ccccc3[nH]2)CC1	0.4	-81.0	55.0*	1.8	8.9
Cc1c(NC(=O)c2c(F)cccc2F)c(=O)n(-c2ccccc2)n1C	1	1.0	-2.1	1	26.6
CCn1c(=O)cc(SCC(=O)Nc2ccc(OC)c(OC)c2)c2ccccc21	0.4	-102.0	60.2*	2*	24.6
CCOc1ccccc1C(=O)Nc1cccc(-c2nnc(-c3ccccc3)o2)c1	0.8	-81.0	17.3	1.8	26.7
c1ccc(OCCCc2nc(-c3ccncc3)no2)cc1	0	89.5*	97.7*	0.1	4.4
O=C(C1CCC1)N1CCc2cc(S(=O)(=O)Nc3ccc4c(c3)OCCO4)ccc21	1	0.3	1.5	1	15.6
COc1ccc(N(C(=O)c2ccco2)S(=O)(=O)c2cc(Cl)c(Cl)cc2Cl)cc1	0	94.4*	97.1*	0.1	2.4
Cc1ccc(-c2nnc(SCC(=O)NNC(=O)COc3cccc4ccccc34)n2C)cc1	nt	nt	nt	nt	10.8
Cc1ccn2c(C(=O)N/N=C\c3cccs3)c(C)nc2c1	0.5	51.6*	46.7	0.5	16.8
CCC(=O)NCCn1c(C)cc2ccccc21	0.7	5.2	30.5	0.9	13.9
COc1cccc(NC(=O)CCc2nc(-c3ccccc3F)no2)c1	0.7	60.1*	26.3	0.4	3.2
COc1ccc2c(c1)CC/C(=C\c1ccc(OC)c(Cn3nc(C)cc3C)c1)C2=O	0.1	49.2	87.0*	0.5	12.0
O=C(c1ccccc1)c1ccc(N2CCNCC2)cc1	0.2	44.2	76.9*	0.6	2.7
COc1ccc(NC2=C(C(C)=O)C(c3ccc4c(c3)OCO4)C(C(C)=O)C(C)(O)C2)cc1 (centres undefined)	0.3	77.9*	72.4*	0.2	17.1
Cc1cccc(C(=O)Nc2ccccc2SCC(=O)Nc2ccc(C)c(Cl)c2)c1	nt	nt	nt	nt	9.9
COc1ccc(CCNc2c([N+](=O)[O-])c(=O)oc3ccccc23)cc1OC	0.4	44.0	59.4*	0.6	5.2
COc1ccc(C2Nc3ccccc3C(=O)N2Cc2ccco2)cc1COc1ccc(NC(C)=O)cc1 (centres undefined)	0.2	100.0*	84.9*	0	6.8
COc1ccc(CNC(=O)CN(C(=O)CCC(=O)Nc2ccccn2)c2ccccc2OC)cc1	0.6	63.6*	43.9	0.4	10.6
CNC(=O)C12CC3CC(CC(Cl)(C3)C1)C2	nt	nt	nt	nt	10.0
SMILES	CYP2C19 act	CYP2C9 inh	CYP2C19 inhib	CYP2C9 activ	Measles CPE
N#Cc1c2c(c(N3CCN(c4ccccn4)CC3)n3c1nc1ccccc13)CCC2	0.4	54.0*	58.8*	0.5	nt
O=C(COc1ccccc1Br)c1ccc(O)cc1O	0.3	62.2*	65.8*	0.4	19.7
COCCN1C(=O)c2ccc(C(=O)Nc3nccs3)cc2C1=O	0.9	-0.3	7.4	1	29.6*
O=C(NCc1cccs1)C(Cc1ccccc1)n1cccc1 (centres undefined)	0.4	56.8*	63.8*	0.4	7.6
COc1ccc(-c2nnc(-c3cccnc3)o2)cc1	0.8	8.7	22.3	0.9	11.8
O=c1[nH]c(=O)n(-c2ccc(F)cc2)c2c1C(C(F)(F)F)(C(F)(F)F)N=C(c1ccc(F)cc1)N2	nt	nt	nt	nt	5.1
